# An excerpt weighted towards active compounds, which were near 2.6% of everything screened.
# GLP1R ag: qHTS of GLP-1 Receptor Agonists | Potency, µM (titrated, usually from 45.6 µM), actives largely listed as activators | HEK293 GLP-1R CRE-luciferase, luminescence, 4-6 h; cells express a hypersensitive GLP-1R form | Glucagon-like peptide 1 receptor (Homo sapiens), P43220 | 380,000 tested, 0.007% active
# Target sequence (P43220 whole entry, looked up): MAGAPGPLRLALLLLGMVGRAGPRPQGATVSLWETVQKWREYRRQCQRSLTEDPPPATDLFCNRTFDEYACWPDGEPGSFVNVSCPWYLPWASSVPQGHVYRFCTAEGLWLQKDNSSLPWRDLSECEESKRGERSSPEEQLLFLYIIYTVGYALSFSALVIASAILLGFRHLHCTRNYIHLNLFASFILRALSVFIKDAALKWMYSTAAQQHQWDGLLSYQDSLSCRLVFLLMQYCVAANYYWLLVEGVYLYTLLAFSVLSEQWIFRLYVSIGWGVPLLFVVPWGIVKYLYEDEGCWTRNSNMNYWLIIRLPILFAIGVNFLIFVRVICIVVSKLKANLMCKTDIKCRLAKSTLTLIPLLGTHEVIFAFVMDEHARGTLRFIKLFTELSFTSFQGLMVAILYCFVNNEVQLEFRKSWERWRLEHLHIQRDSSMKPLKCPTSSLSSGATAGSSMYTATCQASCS
# GLP-1R inv ag: qHTS of GLP-1 Receptor Inverse Agonists (Inhibition Mode). 410,000 tested, 1.6% active. Potency, µM (titrated, usually from 38.3 µM), usual class: inhibitors. Glucagon-like peptide 1 receptor (Homo sapiens), P43220. HEK293 GLP-1R CRE-luciferase, luminescence, 24 h; GLP-1R form is constitutively active. AID 624417, 2012; note: nearly all actives have a fitted effect of over 55% in size
#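 HEK293 cells stably co-expressing a cAMP-responsive luciferase reporter and constitutively active GLP-1R were seeded, incubated 12 h, then exposed to compounds for 24 h at 37 C. Luminescence was read 12 min after detection reagent; inverse agonists lower signal.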
# HEK293 tox: qHTS of GLP-1 Receptor Inverse Agonists: Cytotox Screen; Potency, µM (doses to about 38.3 µM), hits mostly inhibitors; HEK293 cAMP-luciferase reporter cells, luminescence, 24 h; 410,000 tested, 0.13% active;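 note: loss of luciferase light is scored as toxicity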
#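 To flag toxic compounds, the library was rerun on cells for 24 hr at 37 deg C and 5% CO2. Viability-linked luminescence was captured 12 min after adding luciferase detection reagent.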
# BRCA1 expr act: qHTS Assay to Identify Small Molecule Activators of BRCA1 Expression; MCF7-BRCA1-FFLuc reporter, luminescence, 48 h; response scale: scaled: vehicle 0%, 10 µM genistein 100%; Potency, µM (top dose mostly 46.1 µM), usual class: activators; AID 624202, 2012; 380,000 tested, 1.1% active; note: nearly all actives have a fitted effect of over 80% in size
#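 Using MCF7 cells harboring a BRCA1 firefly luciferase reporter, plated 2 h before compound pinning, the screen measured luminescence after 48 h incubation. Responses were normalized to DMSO and 10 microM genistein, then fitted for concentration-effect.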
# Numbers stand for hits; 0 = inactive; ? = inconclusive; - = no result shown; ! = not confirmed by another sample; [ ] = remark or other dose. Calls come from the whole dose curve; as a rule, active = well fitted curve in the direction sought with a large enough effect; inconclusive = small, poorly fitted or top-dose-only effect, or another doubt; inactive = no such curve, though single readings can be large; an effect the other way counts as inactive or inconclusive.
SMILES,GLP1R ag,GLP-1R inv ag,HEK293 tox,BRCA1 expr act
O=C(Cc1cccs1)NCc1ccc2c(c1)OCO2,0,0,0,0
COc1ccc(CN2C(=O)C(Cc3ccccc3)Nc3ncnc(N4CCN(c5ccccc5)CC4)c32)cc1 (stereo not drawn),0,?,0,0
Nc1ccc(-c2nc3ccc([N+](=O)[O-])cc3[nH]2)cc1,0,0,0,2µM
CCc1nnc(NC(=O)c2ccc(OC)cc2OC)s1,0,?,0,0
O=C(NC1CCCCC1)C(c1cccnc1)N(C(=O)CCl)c1ccccc1Cl (stereo not drawn),0,1.6µM,0,0
CCOc1ccc(CCNC(=O)c2nn(C)c3c2CSc2ccccc2-3)cc1,-,10µM,0,-
CSc1ccccc1OCc1cc(C(=O)NC(C)Cc2cccc(C)n2)no1 (stereo not drawn),0,?,0,?
Cc1ccc(/C=N/Nc2ccc(F)cc2F)s1,0,5µM,0,0
COc1cccc(-c2cc(C(=O)N3CCCCCC3)no2)c1,0,?,0,?
Nc1ccc(C(=O)N/N=C\c2ccc(OC(=O)c3ccccc3Cl)cc2)cc1,0,0,0,0
Cc1ccccc1Nc1nc(N)c(C(=O)c2ccccc2Cl)s1,-,?,0,-
CCOc1ccc(C(=O)OCc2cc(=O)n3nc(C4CCCCC4)sc3n2)cc1,-,0,0,0
Clc1ccccc1-c1nc(-c2ccncc2)no1,0,0,0,1.8µM!
Cc1cc(N2CCCCC2C)nc(-c2ccccc2O)n1 (stereo not drawn),0,11µM,0,0
COc1cc2c(c(OC)c1OC)-c1c(cc3c(c1OC)OCO3)CC(C)C(C)(O)C2 (stereo not drawn),0,-,-,-
Cc1cc(O)cc2c1C1CCC3(C)C(O)CCC3C1C=C2 (stereo not drawn),0,0,0,0
CN(C)c1ccc(/C=C(/C#N)C(=O)NCc2ccccc2)o1,0,0,0,10µM
Cc1cccc(OCc2nc(C#N)c(NCc3ccccc3Cl)o2)c1,0,?,0,0
Cc1ccc(NC(=O)c2ccc(NCCCN3CCC(C)CC3)c([N+](=O)[O-])c2)cc1F,0,0,0,0
Cc1cccc2sc(N(CCCN(C)C)C(=O)CCc3ccccc3)nc12,0,2.8µM,?,0
Cc1ccc(/C=N/NC(=O)Nc2ccccc2)o1,0,0,0,13µM
O=C(NCc1nnc(SCc2ccc(F)cc2)n1-c1ccc(F)cc1)C12CC3CC(CC(C3)C1)C2,0,7.1µM,?,0
OCCN1CCN(CC(O)COC(c2ccc(F)cc2)c2ccc(F)cc2)CC1 (stereo not drawn),0,3.5µM,0,0
COc1ccc(/C=C/CN2CCCC(CO)(Cc3cccc(Cl)c3)C2)cc1 (stereo not drawn),0,3.2µM,?,0
Cc1c(CNC(C)CCc2ccccc2)c(C(=O)O)c(C)n1Cc1ccc(F)cc1 (stereo not drawn),-,0,0,-
SMILES,GLP1R ag,GLP-1R inv ag,HEK293 tox,BRCA1 expr act
CSc1ncc(C(=O)N2CCN(c3ccc(Cl)cc3)CC2)c(C)n1,-,0,0,-
Cc1ccccc1Nc1c(-c2ccc(N3CCOCC3)cc2)nc2ccc(Cl)cn12,-,10µM,0,-
O=C(COc1ccccc1C(=O)Nc1ccccc1)Nc1ccccc1-c1ccccc1,-,-,-,0
CC1C/C(=C/c2cccn2C)C(=O)/C(=C/c2cccn2C)C1 (stereo not drawn),0,12.6µM,0,0
O=C(NCC(c1cccnc1)N1CCN(Cc2ccccc2)CC1)C(=O)Nc1ccc(Cl)cc1 (stereo not drawn),-,0,0,-
CNc1ccc(/C=C(\C#N)c2ccccn2)cc1[N+](=O)[O-],0,0[0.307 µM],0[0.307 µM],10µM
CC1CCCC(C)N1C(=O)c1ccccc1Nc1ccc(SC(F)F)cc1 (stereo not drawn),0,5.6µM,0,0
CN1CCN(C(=O)C[C@@H]2CC[C@@H]3[C@H](COC[C@@H](O)CN3Cc3cccc(Cl)c3)O2)CC1,-,0,0,-
CN(c1nc(-c2ccc(Br)cc2)cs1)C1CCS(=O)(=O)C1 (stereo not drawn),0,0,0,11.2µM
CN(C)c1ccc(C(C[N+](=O)[O-])c2c(N)n(C)c(=O)n(C)c2=O)c(F)c1C#N (stereo not drawn),0,?,?,0
Cc1nonc1CN(C)C(=O)c1cc(COc2ccc(F)cc2Cl)on1,0,?,0,0
O=C(CSc1nnnn1Cc1ccccc1)c1ccccc1,0,0,0,13µM
CCOC(=O)c1c(/N=C/N(C)C)sc(/C=N/Nc2ccccc2)c1-c1ccccc1Cl,0,3.5µM,0,0
O=C(c1ccc([N+](=O)[O-])s1)N1CCN(c2ccc(C(F)(F)F)cn2)CC1,0,0,0,0
COc1ccc(C(C(=O)NCc2ccccc2)n2c(=O)c(-c3ccco3)nc3ccccc32)cc1 (stereo not drawn),-,?,0,-
Clc1ccc2c(c1)-c1ccccc1C1=NCCN12,0,4µM,?,0
Cc1occc1C(=O)NCCCc1ccccc1,0,0,0,13µM
CCOC(=O)C1=C(CN2CCN(c3ccc(Cl)cc3)CC2)NC(=O)NC1c1ccc(F)cc1 (stereo not drawn),-,0,0,-
O=C(CC1SC(=Nc2ccccc2)N(CCc2c[nH]c3ccccc23)C1=O)Nc1ccccc1F (stereo not drawn),0,6.31µM,?,0
CC(S)C(=O)NCC(=O)O (stereo not drawn),0,-,-,-
Cc1cc2nc(-c3cccc(NC(=O)CSc4ccc(Cl)cc4)c3)oc2cc1C,-,0,0,-
Cc1ccc(-c2nn(-c3cccc(F)c3)cc2CN2CCN(c3ccccn3)CC2)o1,0,10µM,0,0
Cc1cc(NC(=O)COC(=O)c2ccccc2OCCOc2ccccc2)ccc1Br,-,-,-,0
COc1ccc2ccccc2c1-c1sc(Nc2ccccc2)n[n+]1-c1ccc(F)cc1,0,?,5.01µM,0
CC(=O)c1cccc(NC(=O)c2cc(-c3ccco3)on2)c1,0,0,0,10µM
SMILES,GLP1R ag,GLP-1R inv ag,HEK293 tox,BRCA1 expr act
O=S(=O)(Nc1ccc(-c2nc3cccnc3s2)cc1)c1ccc(Cl)s1,0,0,0,0
CCN(CC)c1cc(C)c2cc(NC(=O)/C=C/c3cc(OC)c(OC)c(OC)c3)ccc2n1,-,11.2µM,?,-
CC1=Nc2ccccc2/C1=C/c1ccc(N(C)C)cc1,-,-,-,0
Cc1ccc(S(=O)(=O)NCCC(=O)Nc2ccncc2)cc1C,0,0,0,0
COc1ccccc1C(=O)COC(=O)c1ccc(N(C)C)cc1,0,0,0,4µM
COc1ccc(Cl)cc1NC(=O)CN(C)CC(=O)Nc1ccc(C)cc1Br,0,7.9µM,0,0
COc1ccc(/C=N/N=C2/NC(=O)C(CC(=O)O)S2)cc1OCc1ccc(Cl)cc1 (stereo not drawn),0,0,0,0
Cc1ccc(C)c(C(=O)Cn2ncc(Cl)c(Cl)c2=O)c1,0,0,10µM,0
Cc1c(C)n(Cc2ccc(F)cc2)c2ccc(C(=O)NCCCN3CCOCC3)cc12,0,?,0,0
CCOc1ccc(CN2CCN(S(=O)(=O)c3ccc(NC(C)=O)cc3)CC2)cc1,0,0,0,0
Cc1ccccc1S(=O)(=O)Cc1ccc(C(=O)N2CC(C)CC(C)C2)o1 (stereo not drawn),0,?,0,0
COc1cccc(-c2ccc(-c3noc(-c4cccs4)n3)c(OC)n2)c1,0,0,0,0
Cc1cccc(C)c1OCCOC(=O)c1n[nH]c2ccccc12,0,?,0,0
COc1ccc(N/N=C(\C#N)C(=N)SCc2ccccc2)cc1,0,0.282µM,?,0
CCS(=O)(=O)N1CCc2cc(C(=O)N3CCN(c4ccccc4)CC3)ccc21,-,0,0,0
Cc1cc(N2CCN(Cc3nc(-c4ccc(Cl)cc4)oc3C)CC2)cc(C)n1,0,1µM,?,0

# Bioassay records as filed in PubChem.
